These results are taken from ChEMBL document CHEMBL3988442, “University of Dundee, Small-Polar-MMV Screening Library” (2021).

For the experiment, the target named is Chromo domain-containing protein 1 (Saccharomyces cerevisiae (strain ATCC 204508 / S288c) (Baker's yeast)) (UniProt P32657). Put plainly: ScCHD-1 Enzyme Inhibition Assay. Type of experiment: functional. Set-up: scale not given: in the data most compounds retested in dose-response had high values. The settings on record: 30 µM.
Chain of Chromo domain-containing protein 1 (Saccharomyces cerevisiae (strain ATCC 204508 / S288c) (Baker's yeast)) (P32657 whole entry, the tested form may be a part): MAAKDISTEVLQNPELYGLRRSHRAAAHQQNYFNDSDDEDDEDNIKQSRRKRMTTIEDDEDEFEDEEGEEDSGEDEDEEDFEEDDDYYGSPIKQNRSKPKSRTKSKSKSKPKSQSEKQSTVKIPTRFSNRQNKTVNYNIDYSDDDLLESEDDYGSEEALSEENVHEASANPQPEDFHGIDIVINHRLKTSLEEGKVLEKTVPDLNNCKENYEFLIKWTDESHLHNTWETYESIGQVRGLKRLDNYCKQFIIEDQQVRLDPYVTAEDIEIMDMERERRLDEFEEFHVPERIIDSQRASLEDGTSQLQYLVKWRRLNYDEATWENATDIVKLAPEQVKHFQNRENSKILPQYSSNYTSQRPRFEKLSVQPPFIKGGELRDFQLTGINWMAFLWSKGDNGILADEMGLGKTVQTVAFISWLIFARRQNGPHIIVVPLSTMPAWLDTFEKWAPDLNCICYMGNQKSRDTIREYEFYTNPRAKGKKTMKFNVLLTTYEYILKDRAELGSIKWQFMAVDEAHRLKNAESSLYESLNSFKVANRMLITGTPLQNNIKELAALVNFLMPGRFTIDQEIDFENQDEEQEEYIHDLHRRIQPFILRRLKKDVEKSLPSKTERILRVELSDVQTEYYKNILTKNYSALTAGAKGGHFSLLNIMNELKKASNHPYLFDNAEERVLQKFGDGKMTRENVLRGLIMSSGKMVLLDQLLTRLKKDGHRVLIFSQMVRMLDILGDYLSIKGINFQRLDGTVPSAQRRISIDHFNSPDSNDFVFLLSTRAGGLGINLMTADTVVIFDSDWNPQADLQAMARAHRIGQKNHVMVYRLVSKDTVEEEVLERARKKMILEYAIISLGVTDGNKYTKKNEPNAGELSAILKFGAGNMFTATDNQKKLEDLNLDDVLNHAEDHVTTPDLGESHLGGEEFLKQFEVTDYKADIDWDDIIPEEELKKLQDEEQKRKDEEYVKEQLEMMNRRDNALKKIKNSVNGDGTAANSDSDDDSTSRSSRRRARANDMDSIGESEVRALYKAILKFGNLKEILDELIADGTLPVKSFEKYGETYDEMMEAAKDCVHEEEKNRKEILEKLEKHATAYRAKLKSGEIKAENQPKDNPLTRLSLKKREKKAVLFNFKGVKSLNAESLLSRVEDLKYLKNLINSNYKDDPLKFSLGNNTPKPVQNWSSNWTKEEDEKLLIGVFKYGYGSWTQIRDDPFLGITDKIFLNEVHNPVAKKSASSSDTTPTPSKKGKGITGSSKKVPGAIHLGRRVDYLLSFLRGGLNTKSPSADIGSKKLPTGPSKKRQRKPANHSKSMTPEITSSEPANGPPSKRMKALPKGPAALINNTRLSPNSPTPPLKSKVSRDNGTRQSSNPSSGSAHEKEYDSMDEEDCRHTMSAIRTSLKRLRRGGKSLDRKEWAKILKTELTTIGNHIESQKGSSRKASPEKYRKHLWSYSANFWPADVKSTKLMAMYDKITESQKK
`O=C(NCC1CC1)[C@@H]1CCO[C@@H]2CCN(Cc3ccco3)C[C@H]21`: the Percent Effect is -0.123%.

Turning to `CC(C)Nc1ncnc2c1CCN(C(=O)c1ccncc1F)CC2`, the Percent Effect was -3.13%.

Regarding `Cc1nc[nH]c1CN1C[C@@H]2CC[C@H](C1)N(C(=O)CCNS(C)(=O)=O)C2`, the Percent Effect is -4.5%.

As for `O=C(N[C@@H]1CN(c2ncccn2)C[C@@H]2CCCO[C@@H]21)c1cnccn1`, the Percent Effect is -6.1%.

As to `CNc1cncc(C2CCCN2Cc2ccccn2)n1` (centres undefined), the Percent Effect was -18.3%.

Regarding `Fc1ccc2[nH]c(C3CCCN3CCc3ccccn3)nc2c1` (centres undefined), the Percent Effect was found to be 2.89%.

Consider `CS(=O)(=O)NCc1cn2c(n1)CN(C(=O)c1ccc[nH]1)CC2`, for which the Percent Effect was -4.02%.

Turning to `O=C(CCNS(=O)(=O)c1ccccc1)NCc1ccoc1`, the Percent Effect is -4.93%.

Regarding `O=C(NCc1ccc(-n2cncn2)nc1)c1ccoc1`, the Percent Effect was -15.1%.

`Cn1ccnc1CN1CCC2(CC(=O)N(c3cccc(F)c3)C2)C1` (centres undefined): the Percent Effect is -7.71%.

For `CC(C)c1nc2n(n1)CC(NCc1nc(-c3cccnc3)no1)CC2` (centres undefined), the Percent Effect is -23.3%.

For `O=C(NCc1nnc2n1CCCC2)N1CCc2ccccc2C1`, the Percent Effect was -7.99%.

`Cc1oc(C)c(C(=O)N2CCCN(Cc3cscn3)CC2)c1C`: the Percent Effect is -15.7%.

As to `COc1c(CNC2CCN(C(=O)C3CC3)CC2)c(C(C)C)nn1C`, the Percent Effect is -3.47%.

Consider `CN(C)C(=O)c1ccc(CNC(=O)NCCN(C)C2CCCC2)cc1`, for which the Percent Effect was -6.9%.

As to `CC(C(=O)N1CCCN(Cc2ccc(C#N)cc2)CC1)n1ccnc1` (centres undefined), the Percent Effect was -7.57%.

Turning to `CCOc1ccccc1C(CC(=O)Nc1ccc(C)cn1)NC(C)=O` (centres undefined), the Percent Effect was -15.3%.

As to `CC(C)COC(C)C(=O)NCc1ccc(OC(C)C)nc1` (centres undefined), the Percent Effect was -24.5%.

In the case of `O=C(CNCCn1cccn1)NCC1(c2ccccc2)CC1`, the Percent Effect was -6.43%.
